Several values for one entry are separate records, joined by “and”; a condition that tells them apart may be missing. Identical values can stand only once. Inconclusive results are not listed. Some structures have more than one record in an assay (separate samples or runs), and their calls can disagree. Activity calls are given as the source filed them. Calls come from the whole dose curve; as a rule, active = well fitted curve in the direction sought with a large enough effect; inconclusive = small, poorly fitted or top-dose-only effect, or another doubt; inactive = no such curve, though single readings can be large; an effect the other way counts as inactive or inconclusive. Peptide text beside a SMILES is read from it.
Tests used:
[1] = Quantitative High-Throughput drug screen in 47 multiple myeloma cell lines against the NCATS MIPE library collection: FR4_PLB cell viability assay (AID 1918924; note: nearly all actives have a fitted effect of over 35% in size; note: potency is the fitted concentration of half-maximal effect)
In short: (§1)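 Primary qHTS used for cherry-picking: cells at 500/well, library compounds for 48 h (37C, 5% CO2), luminescent ATP assay.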

[2] = Quantitative High-Throughput drug screen in 47 multiple myeloma cell lines against the NCATS MIPE library collection: Delta47_JCRB cell viability assay (AID 1918925; note: nearly all actives have a fitted effect of over 45% in size; note: potency is the fitted concentration of half-maximal effect)
In short: (§2)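 qHTS of the MIPE 4.0 collection: 500 myeloma cells/well, 48 h drug exposure at 37C in 5% CO2, then CellTiter-Glo for 5 min at room temperature before luminescence reading.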

[3] = Quantitative High-Throughput drug screen in 47 multiple myeloma cell lines against the NCATS MIPE library collection: EJM_DSMZ cell viability assay (AID 1918926; note: nearly all actives have a fitted effect of over 30% in size; note: potency is the fitted concentration of half-maximal effect)
In short: as §2

[4] = Quantitative High-Throughput drug screen in 47 multiple myeloma cell lines against the NCATS MIPE library collection: AMO1_DSMZ cell viability assay (AID 1918927; note: nearly all actives have a fitted effect of over 30% in size; note: potency is the fitted concentration of half-maximal effect)
In short: as §2

[5] = Quantitative High-Throughput drug screen in 47 multiple myeloma cell lines against the NCATS MIPE library collection: Karpas620_DSMZ cell viability assay (AID 1918959); note: nearly all actives have a fitted effect of over 30% in size; note: potency is the fitted concentration of half-maximal effect
In short: as §1

[6] = target: Phospholipid hydroperoxide glutathione peroxidase GPX4 (Homo sapiens) (UniProt P36969); assay: Primary qHTS Assay for Inhibitors of Recombinant Selenoprotein Glutathione Peroxidase 4 (GPX4) (AID 1845192); note: nearly all actives have a fitted effect of over 65% in size; note: potency is the fitted concentration of half-maximal effect
Sequence of Phospholipid hydroperoxide glutathione peroxidase GPX4 (Homo sapiens) (P36969 whole entry, looked up): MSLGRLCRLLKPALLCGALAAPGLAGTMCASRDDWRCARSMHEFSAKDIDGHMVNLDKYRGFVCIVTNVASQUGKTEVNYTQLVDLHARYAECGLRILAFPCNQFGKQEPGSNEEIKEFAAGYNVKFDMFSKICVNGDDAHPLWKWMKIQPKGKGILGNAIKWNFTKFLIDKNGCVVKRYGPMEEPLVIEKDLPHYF
In short: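 NADPH consumption, followed by fluorescence at 340/450 nm between 0 and 15 min, reports GPX4 activity via coupled glutathione reductase (100 nM). Enzyme 200 nM was pre-exposed to compound 30 min; 0.5 mM cumene hydroperoxide and 1 mM GSH served as substrates.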

[7] = target: Luciferin 4-monooxygenase (Photinus pyralis) (UniProt P08659); assay: Primary firefly luciferase (FLuc) qHTS assay for identification of artifact compounds. (AID 1845220); note: nearly all actives have a fitted effect of over 60% in size; note: potency is the fitted concentration of half-maximal effect
In short: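 FLuc 10 nM; luciferin 10 uM; ATP 10 uM; Tris-acetate pH 7.6, Mg-acetate 10 mM; 15 min RT preincubation; 5 min reaction; luminescence.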

[8] = system: Nanoluciferase (engineered Oplophorus gracilirostris luciferase); assay: Primary Nanoluciferase (NLuc) qHTS assay for identification of artifact compounds. (AID 1845222);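 note: NLuc secreted into diluted conditioned medium of S16 cells; series mostly up to about 54 µM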
In short: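 NLuc from S16 cell medium (1:55) plus test compounds, 15 min, room temperature. Luminescence after Nano-Glo (1:100) addition, 5 min.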

[9] = Primary redox qHTS assay for identification of artifact compounds. (AID 1845223)
In short: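 Amplex Red (25 uM) and HRP (250 mU/mL) in HBSS, with compounds for 15 min, then 250 uM DTT for 30 min, room temperature, dark. Fluorescence 525/598 nm read; normalized to DMSO and 10 uM DA3003; Hill fit.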

[10] = Quantitative High-Throughput drug screen in 47 multiple myeloma cell lines against the NCATS MIPE library collection: ARP1_JJKsccF8 cell viability assay (AID 1918928; note: nearly all actives have a fitted effect of over 40% in size; note: potency is the fitted concentration of half-maximal effect)
In short: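 Here, 48 h treatment with MIPE 4.0 agents at 37 °C preceded an ATP luminescence read. Plating density was 500 cells per well.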

[11] = target: Glutathione peroxidase 1 (Homo sapiens) (UniProt P07203); assay: Primary qHTS Assay for Inhibitors of Recombinant Selenoprotein Glutathione Peroxidase 1 (GPX1) (AID 1845191); note: nearly all actives have a fitted effect of over 65% in size; note: potency is the fitted concentration of half-maximal effect
Sequence of Glutathione peroxidase 1 (Homo sapiens) (P07203 whole entry, looked up): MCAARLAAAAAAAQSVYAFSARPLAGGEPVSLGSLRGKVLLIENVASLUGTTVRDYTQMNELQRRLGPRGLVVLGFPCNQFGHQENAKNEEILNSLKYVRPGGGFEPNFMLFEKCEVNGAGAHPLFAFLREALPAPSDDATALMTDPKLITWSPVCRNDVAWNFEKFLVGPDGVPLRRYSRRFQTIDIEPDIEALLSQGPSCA
In short: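 10 nM GPX1 + cpd, 30 min RT; start w/ 1 mM GSH, 0.5 mM cumene hydroperoxide, 0.5 mM NADPH, 100 nM GR, 0.01% BSA; buffer 50 mM Tris-HCl pH 7.5, 2 mM EDTA, 150 mM NaCl; Fl 340/450, 0 & 15 min.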

[12] = Quantitative High-Throughput drug screen in 47 multiple myeloma cell lines against the NCATS MIPE library collection: ARD_JJKsccE7 cell viability assay (AID 1918929; note: potency is the fitted concentration of half-maximal effect)
In short: as §2

Measured: Potency

C=CCc1cc(OC)c(O)c(C(=O)NCCO)c1
inactive: [1] | [2] | [3] | [4] | [5]

CC(=O)O[C@H]1C(=O)[C@@]2(C)C([C@H](OC(=O)c3ccccc3)[C@]3(O)C[C@H](OC(=O)[C@H](O)[C@@H](NC(=O)c4ccccc4)c4ccccc4)C(C)=C1C3(C)C)[C@]1(OC(C)=O)CO[C@@H]1C[C@@H]2O (some centres undefined)
inactive: [6] | [7] | [8] | [9] | [1] | [3] | [10]

CN(C)c1ccc(O)c2c1C[C@H]1C[C@H]3[C@H](N(C)C)C(=O)C(C(N)=O)=C(O)[C@@]3(O)C(=O)C1=C2O
active: [1] 20.9 µM | [3] 14.8 µM | [10] 16.6 µM
inactive: [11] | [4] | [12] | [5]

Cc1ccc(C)c(OCCCC(C)(C)C(=O)O)c1
active: [2] 16.6 µM
inactive: [6] | [1] | [10]

Nc1cc(C(Cl)=C(Cl)Cl)c(S(N)(=O)=O)cc1S(N)(=O)=O
inactive: [6] | [1] | [3] | [4] | [10] | [12] | [5]

CN(C)c1ccc2nc3ccc(=[N+](C)C)cc-3sc2c1
active: [1] 1.87 µM | [2] 6.62 µM | [3] 0.469 µM | [4] 8.33 µM | [10] 1.66 µM | [12] 13.2 µM | [5] 3.72 µM
inactive: [6]

COc1cc2c(N3CCN(C(=O)Nc4ccc(OC(C)C)cc4)CC3)ncnc2cc1OCCCN1CCCCC1
inactive: [6] | [7] | [8] | [9] | [4] | [12] | [5]

CN1CCC(=C2c3ccccc3CCc3sccc32)CC1
inactive: [6] | [1] | [3] | [10]

Cc1ccc(C(=O)c2cc(O)c(O)c([N+](=O)[O-])c2)cc1
active: [12] 20.9 µM
inactive: [11] | [6] | [10]

Clc1ccc(C(Cn2ccnc2)OCc2ccc(Sc3ccccc3)cc2)c(Cl)c1 (centres undefined)
active: [4] 20.9 µM | [12] 26.4 µM | [5] 18.7 µM
inactive: [11] | [6]

CC1=C(C(=O)O)N2C(=O)[C@@H](NC(=O)[C@H](N)C3=CCC=CC3)[C@H]2SC1
inactive: [2] | [3] | [10] | [5]

COC(=O)C1=C(C)NC(C)=C(C(=O)OC(C)C)C1c1cccc2nonc12 (centres undefined)
active: [2] 2.96 µM
inactive: [6] | [3] | [4] | [10] | [12] | [5]

C[C@]12CCC(=O)C=C1CC[C@@H]1[C@H]2[C@@H](O)C[C@@]2(C)[C@H]1CC[C@]2(O)C(=O)CO
inactive: [1] | [3] | [4] | [5]
active: [12] 0.0118 µM

COc1ccc(C2(C#N)CCC(C(=O)O)CC2)cc1OC1CCCC1 (centres undefined)
not listed: [2] | [11]
inactive: all other assays above

N[C@@H](Cc1cc(I)c(Oc2cc(I)c(O)c(I)c2)c(I)c1)C(=O)O
not listed: [2] | [5] | [11]
inactive: all other assays above

COC(=O)[C@H](Cc1ccccc1)NC(=O)[C@@H](N)CC(=O)O (H-Asp-Phe-OMe)
inactive: [6] | [1] | [3] | [4] | [10] | [12] | [5]

CNC[C@@H](O)[C@@H](O)[C@H](O)[C@H](O)CO
inactive: [3] | [4] | [10] | [12] | [5]

CCc1nc(N)nc(N)c1-c1ccc(Cl)cc1
inactive: [11] | [6] | [3] | [5]
active: [4] 1.48 µM

O=C(O)c1cccc(-c2noc(-c3ccccc3F)n2)c1
active: [7] 0.0067 µM | [12] 14.8 µM
not listed: [8] | [10] | [11]
inactive: all other assays above

Clc1ccc(C(Cn2ccnc2)OCc2ccsc2Cl)c(Cl)c1 (centres undefined)
inactive: [6]
active: [3] 14.8 µM | [4] 18.7 µM

CCCCCCCCOc1ccccc1C(=O)Nc1ccc(C(=O)OCC[N+](C)(CC)CC)cc1
inactive: [4] | [12]
active: [2] 18.7 µM | [10] 20.9 µM | [5] 5.9 µM

COCCCOc1ccnc(CS(=O)c2nc3ccccc3[nH]2)c1C (centres undefined)
inactive and 14.3 µM (active): [11]
not listed: [6] | [10]
inactive: all other assays above

O=C(OC1C[C@H]2CC[C@@H](C1)[N+]21CCCC1)C(O)(c1ccccc1)c1ccccc1 (some centres undefined)
not listed: [2] | [11] | [12]
inactive: all other assays above

CC1=C(C)C(=O)C(C(CCCCCC(=O)O)c2ccccc2)=C(C)C1=O (centres undefined)
active: [6] 11.2 µM
inactive: [1] | [3] | [5]

COc1c2occc2cc2ccc(=O)oc12
inactive: [6] | [3] | [4] | [10] | [5]

COC(=O)C1=C(C)NC(C)=C(C(=O)OCCCN2CCC(c3ccccc3)(c3ccccc3)CC2)C1c1cccc([N+](=O)[O-])c1 (centres undefined)
inactive: [11] | [1] | [3] | [4] | [12] | [5]

Cc1cccc(C)c1OCC(=O)N[C@@H](Cc1ccccc1)[C@@H](O)C[C@H](Cc1ccccc1)NC(=O)[C@H](C(C)C)N1CCCNC1=O
active: [4] 8.33 µM | [12] 5.9 µM
inactive: [6]

CC(C)[N+]1(C)[C@@H]2CC[C@H]1CC(OC(=O)C(CO)c1ccccc1)C2 (some centres undefined)
inactive: [6] | [1] | [3] | [10]

CCCCN(CCCC)CCC(O)c1cc2c(Cl)cc(Cl)cc2c2cc(C(F)(F)F)ccc12 (centres undefined)
inactive: [6] | [10] | [12] | [5]
active: [1] 20.9 µM | [3] 0.264 µM

O=C(CS(=O)Cc1ccco1)NCC=CCOc1cc(CN2CCCCC2)ccn1 (centres undefined)
inactive: [1] | [3] | [4] | [12]

Cc1nc(-c2ccc(OCC(C)C)c(C#N)c2)sc1C(=O)O
inactive: [6] | [1] | [2] | [3] | [4] | [10] | [12]

COc1cc2nc(N3CCN(C(=O)C4CCCO4)CC3)nc(N)c2cc1OC (centres undefined)
inactive: [11] | [6] | [3] | [5]

Cc1cc(=O)c2c(O)c3c(O)cc(=O)c4c3c3c(cc(O)c1c23)C(C)(C)C=4O
active: [1] 13.2 µM | [3] 14.8 µM | [4] 5.26 µM | [10] 2.96 µM | [12] 3.32 µM | [5] 14.8 µM

COCCCN1CCC(NC(=O)c2cc(Cl)c(N)c3c2OCC3)CC1
inactive: [11] | [6]
active: [4] 14.8 µM | [12] 20.9 µM

O=C(NCC1CCCCN1)c1cc(OCC(F)(F)F)ccc1OCC(F)(F)F (centres undefined)
inactive: [6] | [3]
active: [4] 3.32 µM | [12] 3.72 µM | [5] 1.32 µM

CN1C(C(=O)Nc2ccccn2)=C(O)c2sccc2S1(=O)=O
inactive: [6] | [1] | [3] | [10] | [5]
